High-throughput results as filed in PubChem BioAssay.
In the library only some 3.6% were active in any assay of this set; here they are far more common.
Pf apPOL inh: Pf-apPOL DNA polymerase inhibition; inhibition, % at 10 µM; AID 1794808; 210,000 tested, 0.25% active; Recombinant Pf-apPOL, molecular beacon fluorescence, 1.5 h
mHTT-CaM PPI inh: mHTT-calmodulin interaction abrogation. P42858. AlphaScreen His-mHTT/GST-CaM binding, luminescence. inhibition, % at 15 µM. 190,000 tested, 3.6% active. AID 1671202;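 further: 0% = both proteins with DMSO and 100% = one protein alone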
Target sequence (P42858 whole entry, looked up, stated change not applied): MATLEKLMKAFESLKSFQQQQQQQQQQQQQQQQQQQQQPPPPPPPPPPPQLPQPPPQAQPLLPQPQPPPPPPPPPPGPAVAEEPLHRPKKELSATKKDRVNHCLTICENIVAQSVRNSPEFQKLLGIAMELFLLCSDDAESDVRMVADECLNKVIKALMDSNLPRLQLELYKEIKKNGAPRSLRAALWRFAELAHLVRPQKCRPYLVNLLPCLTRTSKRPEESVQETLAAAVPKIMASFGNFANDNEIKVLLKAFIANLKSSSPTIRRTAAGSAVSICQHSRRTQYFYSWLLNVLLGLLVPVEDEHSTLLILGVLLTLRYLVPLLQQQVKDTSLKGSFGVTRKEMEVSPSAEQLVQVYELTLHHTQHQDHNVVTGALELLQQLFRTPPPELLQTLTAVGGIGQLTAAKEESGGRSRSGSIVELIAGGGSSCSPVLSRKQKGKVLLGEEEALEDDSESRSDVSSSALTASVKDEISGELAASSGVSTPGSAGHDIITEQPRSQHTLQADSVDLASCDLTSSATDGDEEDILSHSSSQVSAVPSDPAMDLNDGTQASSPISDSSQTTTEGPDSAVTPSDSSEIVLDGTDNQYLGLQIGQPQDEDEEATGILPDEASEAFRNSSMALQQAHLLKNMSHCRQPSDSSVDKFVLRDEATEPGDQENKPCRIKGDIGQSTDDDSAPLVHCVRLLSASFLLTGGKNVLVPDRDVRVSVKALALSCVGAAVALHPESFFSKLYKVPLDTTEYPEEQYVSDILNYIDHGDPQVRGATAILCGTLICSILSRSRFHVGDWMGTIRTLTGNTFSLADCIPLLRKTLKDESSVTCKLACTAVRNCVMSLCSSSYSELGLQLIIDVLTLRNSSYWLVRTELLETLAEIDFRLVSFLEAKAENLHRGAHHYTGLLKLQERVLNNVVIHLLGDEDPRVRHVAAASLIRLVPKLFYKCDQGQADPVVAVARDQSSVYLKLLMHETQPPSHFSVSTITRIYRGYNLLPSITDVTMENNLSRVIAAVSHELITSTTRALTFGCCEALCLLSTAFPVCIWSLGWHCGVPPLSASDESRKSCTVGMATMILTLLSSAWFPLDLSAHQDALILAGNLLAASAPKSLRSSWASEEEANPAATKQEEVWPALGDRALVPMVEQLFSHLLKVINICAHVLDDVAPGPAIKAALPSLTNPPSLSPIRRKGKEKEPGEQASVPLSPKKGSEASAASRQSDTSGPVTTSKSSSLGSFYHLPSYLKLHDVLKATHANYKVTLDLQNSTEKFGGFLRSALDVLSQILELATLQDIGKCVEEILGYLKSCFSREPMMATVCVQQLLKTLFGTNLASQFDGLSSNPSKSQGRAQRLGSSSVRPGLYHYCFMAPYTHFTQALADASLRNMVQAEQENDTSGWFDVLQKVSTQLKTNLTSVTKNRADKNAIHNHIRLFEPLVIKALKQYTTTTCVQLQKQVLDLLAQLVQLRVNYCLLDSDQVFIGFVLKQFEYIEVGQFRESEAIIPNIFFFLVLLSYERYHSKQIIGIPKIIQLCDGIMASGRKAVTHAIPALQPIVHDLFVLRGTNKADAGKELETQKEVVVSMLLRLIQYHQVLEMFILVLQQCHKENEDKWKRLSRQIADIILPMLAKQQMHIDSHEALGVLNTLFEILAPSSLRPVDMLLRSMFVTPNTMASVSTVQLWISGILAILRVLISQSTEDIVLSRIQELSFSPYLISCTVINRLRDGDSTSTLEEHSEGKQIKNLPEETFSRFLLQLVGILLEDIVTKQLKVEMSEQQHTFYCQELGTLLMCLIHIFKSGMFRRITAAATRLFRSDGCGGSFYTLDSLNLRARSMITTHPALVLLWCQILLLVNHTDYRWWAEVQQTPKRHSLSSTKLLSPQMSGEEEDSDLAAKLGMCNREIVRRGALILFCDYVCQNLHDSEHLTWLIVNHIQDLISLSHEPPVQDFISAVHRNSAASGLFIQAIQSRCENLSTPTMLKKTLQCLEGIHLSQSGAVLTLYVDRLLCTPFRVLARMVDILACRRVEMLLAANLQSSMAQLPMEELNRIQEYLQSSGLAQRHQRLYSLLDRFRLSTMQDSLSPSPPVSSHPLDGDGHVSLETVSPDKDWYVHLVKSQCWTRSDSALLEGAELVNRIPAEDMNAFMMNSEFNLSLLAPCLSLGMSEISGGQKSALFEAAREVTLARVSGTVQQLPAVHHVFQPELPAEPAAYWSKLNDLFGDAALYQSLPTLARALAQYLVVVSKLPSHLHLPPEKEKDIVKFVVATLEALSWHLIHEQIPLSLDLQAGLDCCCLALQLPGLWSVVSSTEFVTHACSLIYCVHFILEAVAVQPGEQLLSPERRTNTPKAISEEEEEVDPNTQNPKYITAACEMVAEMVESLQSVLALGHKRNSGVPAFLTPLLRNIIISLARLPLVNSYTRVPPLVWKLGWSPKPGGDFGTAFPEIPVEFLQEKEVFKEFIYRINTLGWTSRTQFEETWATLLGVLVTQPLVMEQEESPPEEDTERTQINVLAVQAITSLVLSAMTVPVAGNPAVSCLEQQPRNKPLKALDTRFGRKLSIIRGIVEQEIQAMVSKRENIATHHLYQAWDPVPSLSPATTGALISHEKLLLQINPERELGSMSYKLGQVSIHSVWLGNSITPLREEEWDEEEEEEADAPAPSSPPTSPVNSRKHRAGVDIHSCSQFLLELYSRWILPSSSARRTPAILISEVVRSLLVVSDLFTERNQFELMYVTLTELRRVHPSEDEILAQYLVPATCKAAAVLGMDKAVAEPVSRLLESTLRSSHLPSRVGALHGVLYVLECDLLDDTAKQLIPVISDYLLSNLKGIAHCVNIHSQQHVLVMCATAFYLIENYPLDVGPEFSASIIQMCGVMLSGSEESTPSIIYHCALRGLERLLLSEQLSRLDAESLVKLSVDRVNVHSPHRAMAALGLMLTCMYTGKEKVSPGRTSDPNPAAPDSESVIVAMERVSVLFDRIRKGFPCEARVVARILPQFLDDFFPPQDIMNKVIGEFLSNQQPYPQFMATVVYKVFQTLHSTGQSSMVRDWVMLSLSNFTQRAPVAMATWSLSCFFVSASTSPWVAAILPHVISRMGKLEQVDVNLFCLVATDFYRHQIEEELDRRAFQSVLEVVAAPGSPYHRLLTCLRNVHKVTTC
* marks the source's active call; other numbers are inactive results. No stated cut-off is given here; in the data, active means inhibition above about 50%; inactive means the rest.

COC(=O)N1C/C=C\C(c2ccc(OC)cc2)N(Cc2ccc(F)cc2)C(=O)C1 (stereo not drawn) was read as Pf apPOL inh -2 and mHTT-CaM PPI inh 26.
CCc1nnc(NC(=O)c2ccc(S(=O)(=O)N3CCc4ccccc4C3)cc2)o1 was read as Pf apPOL inh -6 and mHTT-CaM PPI inh 55*.
Screening Cn1nc(COCc2ccc(Cl)cc2)c2c1CCN(C(=O)Nc1ccccc1)C2 returned Pf apPOL inh -1 and mHTT-CaM PPI inh 44.
Screening CC(C)CC1C(=O)N(Cc2cn(Cc3ccco3)nn2)CCS(=O)(=O)N1Cc1ccc(-c2ccccc2)cc1 (stereo not drawn) returned Pf apPOL inh -4 and mHTT-CaM PPI inh 68*.
Screening Cn1c(N2CCC(C(=O)NCc3ccccn3)CC2)cc(=O)n(C)c1=O returned Pf apPOL inh 1 and mHTT-CaM PPI inh 70*.
Screening COc1cccc2c1OC1(C=C2)N(C)c2ccc([N+](=O)[O-])cc2C1(C)C (stereo not drawn) returned Pf apPOL inh 5 and mHTT-CaM PPI inh 8.
OC(C#Cc1ccccc1)C#CC(O)(c1ccccc1)c1ccccc1 (stereo not drawn) was read as Pf apPOL inh 4 and mHTT-CaM PPI inh 98*.
CC1C(C#N)=C(N)SC(N)=C1C#N was read as Pf apPOL inh -3 and mHTT-CaM PPI inh 98*.
For Cc1ccc(NC(=O)COc2cc(C)nc(N3CCC(C)CC3)n2)c(C)c1 the results were Pf apPOL inh 3 and mHTT-CaM PPI inh -3.
Screening CCOc1ccc(/C=C2/C=C(c3ccc(C)cc3)OC2=O)cc1OC returned Pf apPOL inh -2 and mHTT-CaM PPI inh 29.
O=C(Cn1cnc([N+](=O)[O-])n1)Nc1ccc(F)c(Cl)c1 was read as Pf apPOL inh 4 and mHTT-CaM PPI inh 0.
Screening COc1cc(C)c(CNc2cc(C)ccc2OC)cc1C returned Pf apPOL inh -7 and mHTT-CaM PPI inh 89*.
`O=[N+]([O-])c1ccc(Oc2ccc(S(=O)(=O)Nc3cccnc3)cc2)cc1` gave Pf apPOL inh 2 and mHTT-CaM PPI inh -1.
Screening O=C(Cc1ccccc1F)Nc1cc(-c2ccccn2)no1 returned Pf apPOL inh -3 and mHTT-CaM PPI inh -5.
For COC(=O)c1ccc(C(=O)Nc2nnc(-c3cc(Cl)ccc3Cl)o2)cc1 the results were Pf apPOL inh -4 and mHTT-CaM PPI inh -24.
Screening CCN1CCn2cc(C(=O)N3CCN(c4cc(C)ccc4C)CC3)nc2C1 returned Pf apPOL inh -2 and mHTT-CaM PPI inh 16.
`C[N+]1(CC(O)COc2ccc(Br)cc2)CCCCC1` (stereo not drawn) gave Pf apPOL inh 0 and mHTT-CaM PPI inh 0.
Screening CCOC(=O)c1c(-c2ccc(OC)cc2)oc2c1C(OCC)CCC2 (stereo not drawn) returned Pf apPOL inh -1 and mHTT-CaM PPI inh -35.
`O=C(c1ccc(F)cc1)N1CCCC(c2ccnc(-c3ccccc3)n2)C1` (stereo not drawn) gave Pf apPOL inh -2 and mHTT-CaM PPI inh 18.
Screening C[C@@H]1C(c2cccc(Cl)c2)=NN(c2ccccc2)[C@H]1C(=O)N1CCOC1=O returned Pf apPOL inh -6 and mHTT-CaM PPI inh -24.
Clc1nc(NCc2ccco2)nc(Oc2ccccc2)n1 was read as Pf apPOL inh -5 and mHTT-CaM PPI inh 53*.
Screening O=C1C(=Cc2ccco2)COCC1=Cc1ccco1 returned Pf apPOL inh 8.
`COc1ccc(OC)c(NC(=O)c2cc(I)ccc2Cl)c1` gave Pf apPOL inh -7 and mHTT-CaM PPI inh 0.
COCCCNC(=O)C1CCc2nc(N3CCN(C(C)=O)CC3)sc2C1 (stereo not drawn) was read as Pf apPOL inh -2 and mHTT-CaM PPI inh 6.
`Cc1ccnc(Nc2nc(-c3ccccn3)cs2)c1` gave Pf apPOL inh -1 and mHTT-CaM PPI inh 100*.
`O=CC1=C(c2ccccc2)Oc2ccccc2O1` gave Pf apPOL inh -6 and mHTT-CaM PPI inh 51*.
CCn1c(C2CCN(C(=O)Nc3cccc(OC)c3)C2)nc2cccnc21 (stereo not drawn) was read as Pf apPOL inh -2 and mHTT-CaM PPI inh 5.
For CCN1CCn2c(nc3cc(C(=O)Nc4cccc(C(F)(F)F)c4)ccc32)C1=O the results were Pf apPOL inh 1 and mHTT-CaM PPI inh -5.
`CC(=O)Nc1c2c(nn1-c1cccc(C)c1C)CSC2` gave Pf apPOL inh -9 and mHTT-CaM PPI inh 41.
For CCOc1ccc(NC(=O)NCCC2CCN(S(=O)(=O)c3ccccc3)CC2)cc1 the results were Pf apPOL inh 6 and mHTT-CaM PPI inh 32.
`CCOc1ccc(Nc2nc(-c3sc(NC(C)=O)nc3C)cs2)cc1` gave Pf apPOL inh 8 and mHTT-CaM PPI inh 64*.
`CCc1nc(SCC(=O)c2ccc(O)cc2O)n[nH]1` gave Pf apPOL inh -4 and mHTT-CaM PPI inh 71*.
